The source made the active and inactive calls. Where a call stands in place of a potency, no number is given. The call rests on the fitted dose curve; in most records, active means well fitted curve in the direction sought with a large enough effect in the repeat runs; inconclusive means weak or mixed curves; inactive means flat fitted curve, though single readings scatter.
Experiment: qHTS assay to test for compound auto fluorescence at 535 nm (green) in HEK293 cells (AID 720680)
Details: green autofluorescence 485/535 nm; series mostly up to 91.3 µM
Text: U.S. Tox21 Program National Center for Advancing Translational Sciences [NCATS] NIH Chemical Genomics Center [NCGC] U.S. Environmental Protection Agency [EPA] National Institutes of Environmental Health Sciences [NIEHS] National Toxicology Program [NTP] U.S. Food and Drug Administration [FDA] Tox21 Assay Overview: Compound auto fluorescence often interferes with screening of the compound library against various biological targets and signaling pathways. Some of these compounds may have fluorophoric properties. Such properties may interfere with the assay outputs resulting in false positives and/or negatives. To decrease such complications and ensure the compound activities are relevant in terms of biological response, the Tox21 10K compound library was screened for auto fluorescence. From the fluorophores used as reporter signals in our screening assays, the auto fluorescence equivalencies of compounds against three fluorophores have been evaluated: Triamterene, Fluorescein and Rose Bengal sodium for blue, green and red fluorescence, respectively. The fluorescence intensities were measured using Excitation/Emission wavelengths at 405/460nm, 485/535nm and 540/590nm for blue, green and red labels, respectively. This assay includes the green fluorescence data.
Tox21 Assay Protocol Summary: 2,000 HEK293 cells in 5 uL of culture medium containing 10% dialyzed FBS per well were dispensed into black wall/clear bottom 1536-well plates using a Multidrop Combi Dispenser (Thermo Scientific). The assay plates were incubated for 4-5 hr at 37C to allow cell attachment to the well bottom, followed by the transfer of 23 nL compound or DMSO vehicle by a pintool work station (Kalypsys, San Diego, CA). After the assay plates were incubated overnight at 37C and 5% CO2, fluorescence intensities in the assay plates were measured by an Envision (PerkinElmer, Shelton, CT) plate reader using three labels for measuring blue, green and red fluorescence at […] 460, 535 and 590nm respectively.
Potency means the concentration at half of the fitted maximal effect; tags describe the fitted curve by direction and shape or compound fluorescence and quenching.

Structure (SMILES)	Potency	fluorescence, % of fluorescein
Cc1cccc(Br)c1	inactive	
O=Cc1ccc(F)cc1	inactive	
CCCCOC(=O)C(C)CC (stereo not given)	inactive	
C(=C/c1ccccc1)/c1ccccc1	inactive	
CC(C)c1cccc(C(C)C)c1N1C(=O)c2ccc(O)cc2C1=O	inactive	
CCCCCCCCCCCC(=O)N(CC)CC	inactive	
CC=O	inactive	
COC(=O)[C@]1(C)CCC[C@@]2(C)[C@H]1CC=C1C=C(C(C)C)CC[C@@H]12	inactive	
NC1(c2ccc(-c3nc4ccn5c(=O)[nH]nc5c4cc3-c3ccccc3)cc2)CCC1	inactive	
CCCCN(CCCC)CCC(O)c1cc2c(Cl)cc(Cl)cc2c2cc(C(F)(F)F)ccc12 (stereo not given)		-0.0754% [at 18.6 µM] (inactive)
CC(O)C#CC(C)O (stereo not given)	inactive	
C[n+]1c2cc(N)ccc2cc2ccc(N)cc21 (tested in a mixture with another compound)	12.6 µM [fluorescent] (active)	
CC(NCCC(c1ccccc1)c1ccccc1)c1ccccc1 (stereo not given)	inactive	
CCNc1nc(NC(C)CC)nc(OC)n1 (stereo not given)	inactive	
CSc1c(Cl)c(Cl)c(Cl)c(Cl)c1Cl	inactive	
CNC(=S)NN	inactive	
COc1cc(C(C)C)c2c(c1)S(=O)(=O)N(COc1cc(=O)n3cccc(OCCN4CCCCC4)c3n1)C2=O		-0.188% [at 18.6 µM] (inactive)
CC(=O)OC(OC(C)=O)c1ccc([N+](=O)[O-])o1	inactive	
C=C1C(C)(C)[C@@]2(Cl)C(Cl)[C@]1(Cl)C(Cl)(Cl)C2(Cl)Cl (stereo not given in full)	inactive	
CCCCOc1ccc(C(=O)CCN2CCCCC2)cc1		0.0036% [at 18.6 µM] (inactive)

Structure (SMILES)	Potency	fluorescence, % of fluorescein
C=CC(=O)OCC(O)COc1ccccc1 (stereo not given)	inactive	
COC(=O)CC#N	inactive	
O=C(O)CC(=O)O	inactive	
Cc1c(C)n(Cc2ccccc2)c2ccc(C(=O)OCCN(C)C)cc12	inactive	
C=C(C)C(=O)OCCC[Si](Cl)(Cl)Cl	inactive	
Clc1ccc(C(c2ccccc2Cl)C(Cl)Cl)cc1 (stereo not given)	inactive	
NC(=O)C(=O)N/N=C/c1ccc([N+](=O)[O-])o1	inactive	
Clc1ccccc1CN1CCc2sccc2C1	inactive	
O=C(Nc1ccc(Cl)c(Cl)c1)c1cc(Cl)cc(Cl)c1O	inactive	
O=C(Oc1ccccc1)c1cccc(C(=O)Oc2ccccc2)c1	inactive	
O=C1c2c(O)ccc([N+](=O)[O-])c2C(=O)c2c([N+](=O)[O-])ccc(O)c21	inactive	
CCCCCCCCCCOCC(O)CN (stereo not given)	inactive	
CC(C)(C)c1cc(/C=C2\SC(=N)NC2=O)cc(C(C)(C)C)c1O	inactive	
CCCCCCCCCCCCOC(=O)c1cc(O)c(O)c(O)c1	inactive	
CCC(=O)OCCc1ccccc1	inactive	
COc1ccccc1OCCNCC(O)COc1cccc2[nH]c3ccccc3c12 (stereo not given)	inactive	
CCCCCCCCCCCCCCNCCO	inactive	
[O]=[Zr]	inactive	
S=C(SSSSSSC(=S)N1CCCCC1)N1CCCCC1		-0.141% [at 18.6 µM] (inactive)
CCCOc1sc(C(=O)N2CCC(c3cc(CN)ccc3F)CC2)c(C)c1Br	inactive	

From PubChem BioAssay (Tox21)
